Out of some 31,000 sequences screened, about 1,400 (4.5%) were called active.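 How the source made its calls: active means median seed-adjusted z-score above 1 or below -1; inactive means the rest.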 The sample as a whole holds a higher share of actives than the screen did.

A short description of this assay: Novel Modifiers of Survival Motor Neuron (SMN) Protein: Gene Identification via Genome-wide siRNA Screen.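 Further: luminescence tracks full-length SMN protein made from the SMN2 reporter.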 Particulars: HEK293T SMN2-luciferase reporter, siRNA knockdown, 72 h; actives lie on both sides. Summed up: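 siRNA screen, 10418 genes ×3 siRNAs; 1 pmol/well, lipid reverse transfection into HEK293T SMN2-luc reporter line. 72 h, 37 °C, 5% CO2; ONE-Glo readout. Data: neg-ctrl normalized, log10, MAD; hit = MAD >1.0 or < -1.0.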
For the sequence GGAUGAUCGAGACCAGUUUTT against XPO4, the median seed-adjusted z-score was 0.616 (inactive). Then GAGUCAACAAUGGACAUUUTT against KLHL1, with 0.067 (inactive); and CAAACGAUCUGAAGGUGAATT against AKTIP, with -0.194 (inactive); and CAGUCUGCCGAAGAAGUAATT against CDC2L1, with -1.14 (active). With AGAUGAAGCUGCAAGUGUATT against COX10, the median seed-adjusted z-score is 0.339 (inactive). As for “GGUGUUAUCCUAUGAGGUATT against MPP4”, the median seed-adjusted z-score is 0.13 (inactive). Regarding GGUCUACUUCUACUACAAUTT against UTY, the median seed-adjusted z-score is -0.538 (inactive). GAAGCGACUGUUUUAGAAATT against EIF4E3: the median seed-adjusted z-score was 0 (inactive). Consider GCACGACUUUGUACUCAGATT against HES5, for which the median seed-adjusted z-score is -0.00853 (inactive). Take GAAGUAGACUUGAUACGAATT against AQR: the median seed-adjusted z-score is -1.56 (active). Turning to GCGGCAAUCUUGGGAGUAATT against TMPRSS11B, the median seed-adjusted z-score was -0.545 (inactive). As to AGAUCAUGACUUGUGCUGATT against SEZ6L2, the median seed-adjusted z-score is -0.331 (inactive). Then GUGUGAUUCUUGGAGCAAATT against PLD2, with -0.743 (inactive); and AGAGAAUCCAGGAUCAGAATT against CHIT1, with -0.578 (inactive). Turning to GAAUGCAGGGAGAAACUUATT against TRIM64, the median seed-adjusted z-score is -0.024 (inactive). As for GGAUUUAUCAGAACCUUUATT against SLC25A15, the median seed-adjusted z-score was -0.0116 (inactive).

Turning to CAUCUCGACUUAUUGGAAATT against WEE1, the median seed-adjusted z-score is -4.05 (active). With GCAAAAAGAGCGAUCAGAATT against CNDP1, the median seed-adjusted z-score was 0.203 (inactive). In the case of ACUUCUACAUCAACGACAATT against ALDH4A1, the median seed-adjusted z-score was 0.0362 (inactive).

Take GCUUCAUGACAUCCGCAAATT against CTSL3: the median seed-adjusted z-score is 1.07 (active).

In the case of GGAGGACAUCGACCAGAUATT against APBA1, the median seed-adjusted z-score was 0.305 (inactive). Regarding GCUGAUGCAUUGCUCAUUATT against CCT6A, the median seed-adjusted z-score was -0.286 (inactive). With GUGCAUAAGUGUUAGGGAATT against SLC17A2, the median seed-adjusted z-score was 0.141 (inactive). For the sequence GGCACAUGGUUAACCUGGATT against GPX4, the median seed-adjusted z-score was -1.18 (active).

On to GGAGACAUCUGACCCAGCATT against ARHGAP9, for which the median seed-adjusted z-score is 0 (inactive). As to CAGUCGAUGUCCAUGAAUATT against LRRN1, the median seed-adjusted z-score is -0.407 (inactive). For GGAAUACAUCAGAAUGGUATT against ITCH, the median seed-adjusted z-score is 0.199 (inactive). In the case of GGACUAUUACAAAUCAAGATT against FLT3, the median seed-adjusted z-score is 0.418 (inactive). For the sequence AGCUCAACCAUAACGUGAATT against DIRAS2, the median seed-adjusted z-score is -1.25 (active). Consider GGAGGAAACUUCAACUUGUTT against PHF20L1, for which the median seed-adjusted z-score was 0 (inactive). Under GGCUUGAUGCUGGUACUUUTT against HACL1 stands -0.0664 (inactive); under GAACUAUGCUAUACCAGAATT against IQCH, 0 (inactive); under GGACUCUACUGCUAAAGUATT against TBC1D8B, -0.985 (inactive). Regarding CCAAGAGUGAUGCAGAGGATT against CABP4, the median seed-adjusted z-score is 0.146 (inactive). Consider GGGCACGGGUGAUAUGAAUTT against CTDP1, for which the median seed-adjusted z-score was -2.29 (active). For the sequence GAAUUGGCCGUUGGGCUUATT against COX8A, the median seed-adjusted z-score was -0.0749 (inactive). Take AGAGCACAUCAAAUCAGAATT against PAX2: the median seed-adjusted z-score is 0.341 (inactive). For the sequence GCGAGAAUCUGUUAGUAAATT against PANK3, the median seed-adjusted z-score was -0.185 (inactive). Consider UGAGAUUUCGGAAUCAGAATT against TSPAN31, for which the median seed-adjusted z-score was -1.13 (active). Then GAACUUACCUUCAACUACATT against NSD1, with -0.372 (inactive); and CCACGAUGUGGGAUAAUAATT against GALNAC4S-6ST, with 0.218 (inactive); and GGCUGAAAUUGUAACCCUATT against TPD52L3, with 0.552 (inactive). As to CACCGGUGAGAUUCCCUAUTT against ZNF546, the median seed-adjusted z-score was 0.497 (inactive). Consider GGAACUUUUUCGUCGGUAUTT against RNGTT, for which the median seed-adjusted z-score is -1.55 (active). As to CCGUCAAGGUCGUCAUACATT against NTSR1, the median seed-adjusted z-score is -1.1 (active). For the sequence GUCUUUAAUGCGCACUAUATT against FEZF1, the median seed-adjusted z-score is 0.155 (inactive). Then GUGCUUCAGUAGGUAUGUATT against ASNS, with -1.1 (active); and AGUUUCAUUUCAAUAAGUATT against HOXD1, with 0.144 (inactive); and CGUUCGGAAUAACUGAAAUTT against GNG7, with -0.205 (inactive). For the sequence GAGGGACCAUAGUAGAUCATT against CPSF6, the median seed-adjusted z-score is -2.38 (active).

Turning to GGAGACUUACUACCUAUAATT against PARD6B, the median seed-adjusted z-score is 0.315 (inactive).

Turning to CCAGGCUAUUUGUACCGAUTT against CCR6, the median seed-adjusted z-score is 0.103 (inactive). In the case of GGAGAUUGUUUCACGGAAATT against TBC1D23, the median seed-adjusted z-score is 0.0932 (inactive).

On to GCGACUUCAUGAUAGCAUATT against CAMK2D, for which the median seed-adjusted z-score is 0.0676 (inactive). As to GAGCUGAGCUGUCGAUAUATT against SUPT6H, the median seed-adjusted z-score is -2.54 (active).

For the sequence GCCUGGAAUUCUACCGCUATT against SLC29A1, the median seed-adjusted z-score was 0.117 (inactive). As for CAGCAUACUUUAUCGCCUUTT against DICER1, the median seed-adjusted z-score was 0.101 (inactive). As to GCACCAGCGAGAGAAGAGATT against PLA2G3, the median seed-adjusted z-score is 0.543 (inactive). As to GGAUCAAGGCUAUGUGGAUTT against CYB5R1, the median seed-adjusted z-score was 0 (inactive). For CAUCGCCUAUAUGAAAUAUTT against PLA2G10, the median seed-adjusted z-score was 1.07 (active). On to GCAAGGAAGAAAUUUGUGATT against ERCC1, for which the median seed-adjusted z-score is -0.566 (inactive).

GAGAGACCCUCGUCCUUUATT against CYP20A1: the median seed-adjusted z-score is -0.796 (inactive). With AGCAGAAGAAGUUCAAAUATT against P2RX1, the median seed-adjusted z-score is 0.908 (inactive).

As for GGAGCGCAAGAUCACCUUATT against SSTR1, the median seed-adjusted z-score was 0.285 (inactive). On to AGGGCUUCUUGAAUCUCUATT against GSTO2, for which the median seed-adjusted z-score was 0.142 (inactive). Under GCACUUUUCGAGGAGGAGATT against SLC12A7 stands -0.0309 (inactive); under GCCCUCUGUUGGAUAUCUATT against AZIN1, -1.14 (active).

As to CCAUUGAAGCUUGAGAGAATT against ZNF286A, the median seed-adjusted z-score was 0.0368 (inactive). As to CAUACGAGGUAUUAUCAAATT against DNAJB7, the median seed-adjusted z-score is 0.684 (inactive). As to GCCUAUUAUGGAGAAAAGATT against HES1, the median seed-adjusted z-score is -0.262 (inactive).

As to GCAACUUCAUUUCUCAUCUTT against CA6, the median seed-adjusted z-score is 0.349 (inactive). GAUCUACACUUGGAUGGAUTT against SAP18: the median seed-adjusted z-score was 2.14 (active).

In the case of GUGCUCGAAUGAUAACUAUTT against RAB2A, the median seed-adjusted z-score was -0.038 (inactive).

CCUGAACAUUGGACCCUGUTT against CPSF1: the median seed-adjusted z-score is 3.29 (active). For GCACGAAGCUUUCCCUGGATT against KRT78, the median seed-adjusted z-score is 0.306 (inactive). Take CCUCAUUUGUCUACACCAUTT against RAD51L1: the median seed-adjusted z-score is 0 (inactive). Under CAAAAGACCUGUAAUAAGATT against MAGT1 stands -0.0855 (inactive). Take CCACUUACCCUCAAAGAAATT against SLC4A5: the median seed-adjusted z-score was 1.3 (active). With CAAUCUAUUAAGAAAUGUUTT against RPE, the median seed-adjusted z-score is 0.616 (inactive).

Take CGAUAUGAUUGGCCAGAGATT against GIPC3: the median seed-adjusted z-score was -0.27 (inactive). On to CAUCAUCUAUGUAAGCCUATT against PRKD1, for which the median seed-adjusted z-score was -0.323 (inactive). Consider GAUCUACCGAAUACAAGAATT against GPR171, for which the median seed-adjusted z-score was -0.449 (inactive).

With CAACGAUAGCUUAUCCCAATT against LPGAT1, the median seed-adjusted z-score was 0.625 (inactive). Under CCAUCAAACUUGCAUCCCUTT against ISX stands 1.99 (active); under AGCUCACGCUGUGCAUGUGTT against TREX2, -0.918 (inactive); under GGCCGUUACUGAUUGAGCUTT against CAPN7, 0.125 (inactive). Regarding GGGUUUAACUGGGAACUCUTT against GALNT8, the median seed-adjusted z-score is -0.283 (inactive). Turning to UGAUGCCUGUGAUACACUATT against NEU1, the median seed-adjusted z-score was -0.425 (inactive). For the sequence GCAAUGAGAUGAACACCGATT against NPEPL1, the median seed-adjusted z-score was 1.12 (active). Consider GCCCUGAAGAUAUCGUGAATT against PARVG, for which the median seed-adjusted z-score is 0.321 (inactive). Under GGUCGAGUUCUACUACAAATT against IPO11 stands -0.245 (inactive); under GUCCUGUCUUGAUUAAAUUTT against CHST7, 0 (inactive). On to CUACCAGCAUGUGAUGUUUTT against CH25H, for which the median seed-adjusted z-score was -0.264 (inactive). On to UCCUUUAACUCGACAGUCATT against DRG2, for which the median seed-adjusted z-score is -0.175 (inactive).

On to UCGAUAUUCUAAGAUCACATT against UBE2D3, for which the median seed-adjusted z-score was 1.62 (active). Take GGCUUGAGAGCUUACAUCATT against PPP2R5C: the median seed-adjusted z-score is 1.14 (active). Take CGUAUAGUCAAAGCUCAAATT against ZNF24: the median seed-adjusted z-score was 0.388 (inactive). For the sequence CGGGUACUGCUACACCUUUTT against SLC22A8, the median seed-adjusted z-score is 0.175 (inactive).

With CUACAAGACAGGCAAUCUATT against IFI30, the median seed-adjusted z-score was 0.401 (inactive). Regarding CAGCGAUGCUACGACAAUATT against PHF17, the median seed-adjusted z-score was 1.01 (active).

For the sequence CACUAUGGAGAAACAAUAUTT against ZNF181, the median seed-adjusted z-score is -0.154 (inactive). Under AGACCGACGUGAAAGAGGATT against HAND2 stands 0.0864 (inactive); under GAUUUCUAAUUAACACAAUTT against POLR1D, -0.0409 (inactive).

Turning to GCUGCUUGUGGAUUCGCUATT against TLN2, the median seed-adjusted z-score was -0.0106 (inactive). Then GCAGUUCGGCAGUAUCUGUTT against PSMD6, with -1.03 (active). For the sequence AGGCAAACGUGUUCGUGCATT against IGFALS, the median seed-adjusted z-score is 0.0888 (inactive). Consider CAUCUUAAGUGUUUUACAUTT against LMO4, for which the median seed-adjusted z-score was -0.067 (inactive). Take CGUAUACUAUUAUCACGUUTT against ATP6V0A1: the median seed-adjusted z-score was 0.103 (inactive).

The values are drawn from PubChem BioAssay AID1347426 (Functional Genomics Laboratory (NCATS/FGL), 2020).
